This passage reports outcome and AC50 results from PubChem BioAssay (EPA / NIEHS).

What is called AC50 is the concentration giving half of the maximal activity seen.

Values joined by “and” are separate entries in the source; they are usually repeats but may differ in a detail not shown here. Identical values can stand only once. Results filed as inconclusive are left out. More than one record can exist for a structure, and the calls need not agree. Active and inactive are the calls of the source. How the source made its calls, unless noted: active means hit-call score of the fitted dose curve at least 0.9, where 1 is the maximum; inconclusive means response in the unintended direction; inactive means score below 0.9. Peptide text beside a SMILES is read from it.

Tested on in one assay: not listed separately
Briefly: CCTE_Shafer_MEA_dev_per_network_spike_spike_number_mean: CCTE's Neural Network Formation Assay for Mean Number of Spikes in a Network Spike, Shafer Lab (AID 2284053; active means hit-call score of the fitted dose curve at least 0.9, where 1 is the maximum; inactive means score below 0.9;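 on AC50: fitted as decrease in spikes per network spike relative to DMSO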). The gist of the method: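 Continuous twelve-day exposure of developing rat cortical networks grown over 16 microelectrodes per well; spontaneous firing is captured at four time points, and the per-network-spike spike number is integrated over development by trapezoidal AUC.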
Take `COC(=O)[C@H](Cc1ccccc1)NC(=O)[C@@H](N)CC(=O)O` (H-Asp-Phe-OMe): the result was inactive.
On the same count and under the same terms, the entry for `Cc1c(C(=O)c2c[nH]n(C)c2=O)ccc(S(C)(=O)=O)c1C1=NOCC1` is “inactive”.
Same read-out and setting: the entry for `Cc1noc(NS(=O)(=O)c2ccc(N)cc2)c1C` is “inactive”; for `CCCCNS(=O)(=O)c1ccccc1` it is “inactive”.
As to `C[N+](C)(C)CCCNS(=O)(=O)C(F)(F)C(F)(F)C(F)(F)C(F)(F)C(F)(F)C(F)(F)C(F)(F)C(F)(F)F`, the AC50 is 901 nM (active) and 1.36 µM (active).

Tested on in the next assay: not listed separately
In words: CCTE_Shafer_MEA_dev_per_network_spike_spike_percent: CCTE's Neural Network Formation Assay for Percent of Spikes in a Network Spike, Shafer Lab (AID 2284054; active means hit-call score of the fitted dose curve at least 0.9, where 1 is the maximum; inactive means score below 0.9). The gist of the method: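 Metric: fraction of spikes falling in a 0.05 s window at network-spike peaks. Recordings were made on days 5, 7, 9 and 12 and collapsed by trapezoidal AUC. Cultures were rat cortical neurons on MEA plates, dosed continuously from plating, re-dosed at media changes.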
Turning to `COC(=O)[C@H](Cc1ccccc1)NC(=O)[C@@H](N)CC(=O)O` (H-Asp-Phe-OMe), the compound was called inactive.
On the same count and under the same terms, under `Cc1c(C(=O)c2c[nH]n(C)c2=O)ccc(S(C)(=O)=O)c1C1=NOCC1` stands “inactive”; under `Cc1noc(NS(=O)(=O)c2ccc(N)cc2)c1C`, “inactive”.
For the compound `CCCCNS(=O)(=O)c1ccccc1`, the compound was classed as inactive.
For the compound `C[N+](C)(C)CCCNS(=O)(=O)C(F)(F)C(F)(F)C(F)(F)C(F)(F)C(F)(F)C(F)(F)C(F)(F)C(F)(F)F`, the AC50 is 2.55 µM (active) and the result was inactive.

The subject of the next assay is DIO3 (gene 1735). In words: CCTE_GLTED_hDIO3: CCTE's human Deiodinase 3 (DIO3) Inhibition Assay, Great Lakes Toxicology and Ecology Division (GLTED) Lab (AID 2284055).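 Further: potency is for inhibition seen as loss of released iodide signal.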 The essentials:
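hDIO3 (adenovirus-expressed) + test chemical, 3 h incubation; free iodide quantified by Sandell-Kolthoff reaction, absorbance read-out. DMSO negative control, n=3.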
For `CCCCC/C=C\C/C=C\CCCCCCCC(=O)O`, the AC50 is 16.9 µM (active).
On the same count and under the same terms, the figure for `O=c1c(O)c(-c2ccc(O)cc2O)oc2cc(O)cc(O)c12` is 33.5 µM (active); for `CCCCCCCOC(=O)c1ccc(O)cc1` it is 80.8 µM (active); for `C/C=C/C=C/CCCCCCCO` it is 16.4 µM (active).
Still for that read-out and setting: the figure for `CCCCCCCCCCCCCCCCCCOS(=O)(=O)O` is 3.04 µM (active); for `CCCCCCCCCCCCc1ccc(O)cc1` it is 11.2 µM (active).
The same measure, in the same setting: under `O=C(O)c1cc(O)c2ccccc2c1O` stands 54.1 µM (active).

Tested on in a further assay: not listed separately
In words: CCTE_Shafer_MEA_dev_LDH: CCTE's Lactate Dehydrogenase Assay for Cytotoxicity in the Neural Network Formation Assay, Shafer Lab (AID 2284068).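 Further: exposure for twelve days from plating with re-dosing on DIV 5 and 9.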 The essentials: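 Cytotoxicity companion to network-formation recordings: rat cortical neurons received compound over 12 days of development, re-dosed at DIV 5 and 9 feeds. Viability was inferred from LDH enzyme activity relative to DMSO.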
Consider `COC(=O)[C@H](Cc1ccccc1)NC(=O)[C@@H](N)CC(=O)O` (H-Asp-Phe-OMe), for which the call was inactive.
Same read-out and setting: under `Cc1noc(NS(=O)(=O)c2ccc(N)cc2)c1C` stands “inactive”; under `CCCCNS(=O)(=O)c1ccccc1`, “inactive”.
`C[N+](C)(C)CCCNS(=O)(=O)C(F)(F)C(F)(F)C(F)(F)C(F)(F)C(F)(F)C(F)(F)C(F)(F)C(F)(F)F`: the AC50 is 15 µM (active).

Tested on in a further assay: not listed separately
Briefly: CCTE_Shafer_MEA_acute_AB: CCTE's Alamar Blue Assay for Cytotoxicity in the Neural Acute Assay, Shafer Lab (AID 2284069).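 Further: active compounds lower the viability signal compared with DMSO wells.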 The essentials:
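Metabolic activity in chemically exposed rat cortical neurons (MEA cultures, day 13/15 post-plating) measured via CellTiter Blue resazurin reduction, 544/590 nm fluorescence; fitted relative to DMSO, with signal loss indicating reduced viability.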
Background: The colour change of resazurin is a common sign of viable cells or microbes.
For the compound `C1CNCCN1`, the outcome was inactive.
Same read-out and setting: the entry for `Cc1c(C(=O)c2c[nH]n(C)c2=O)ccc(S(C)(=O)=O)c1C1=NOCC1` is “inactive”; for `Nc1cccc(N)n1` it is “inactive”.
Still for that read-out and setting: the entry for `CC(CCC(=O)O)(c1ccc(O)cc1)c1ccc(O)cc1` is “inactive”; for `c1ccc(Nc2cccc3ccccc23)cc1` it is “inactive”.
